Key:
[1] = circadian clock period modulators, cell-based, LOPAC library, luminescence reporter (AID 2774); conditions: circadian reporter cells, at 7 µM, actives lie on both sides;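 further: values are relative to mean of DMSO wells on each plate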
[2] = system: Hepatitis C virus NS3 helicase; assay: HCV NS3 helicase inhibitors, primary screen, biochemical, fluorescence polarization, LOPAC1280 library (AID 687035; in the data active means inhibition above about 37%); conditions: Purified HCV NS3 helicase, Cy5-dT15 ssDNA binding fluorescence polarization; stronger effect = higher value; concentration not given here
[3] = Cy5 fluorescence quenching or enhancement artefacts, artefact control for HCV NS3 helicase inhibitor project, biochemical, LOPAC1280 (AID 687037); conditions: Cy5-DNA-NS3h complex fluorescence interference counterscreen
[4] = target: NAD(+) hydrolase SARM1 (Homo sapiens) (UniProt Q6SZW1); assay: SARM1 TIR NADase inhibitors, cell lysate, NAD-Glo luminescence (AID 1508614;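 active means compound whose remaining NAD level is above about 45 nM, limit read from the data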); conditions: SAM-TIR HEK293T lysate NADase, at 1 µM, stronger effect = higher value
NAD(+) hydrolase SARM1 (Homo sapiens), sequence (Q6SZW1 whole entry, looked up): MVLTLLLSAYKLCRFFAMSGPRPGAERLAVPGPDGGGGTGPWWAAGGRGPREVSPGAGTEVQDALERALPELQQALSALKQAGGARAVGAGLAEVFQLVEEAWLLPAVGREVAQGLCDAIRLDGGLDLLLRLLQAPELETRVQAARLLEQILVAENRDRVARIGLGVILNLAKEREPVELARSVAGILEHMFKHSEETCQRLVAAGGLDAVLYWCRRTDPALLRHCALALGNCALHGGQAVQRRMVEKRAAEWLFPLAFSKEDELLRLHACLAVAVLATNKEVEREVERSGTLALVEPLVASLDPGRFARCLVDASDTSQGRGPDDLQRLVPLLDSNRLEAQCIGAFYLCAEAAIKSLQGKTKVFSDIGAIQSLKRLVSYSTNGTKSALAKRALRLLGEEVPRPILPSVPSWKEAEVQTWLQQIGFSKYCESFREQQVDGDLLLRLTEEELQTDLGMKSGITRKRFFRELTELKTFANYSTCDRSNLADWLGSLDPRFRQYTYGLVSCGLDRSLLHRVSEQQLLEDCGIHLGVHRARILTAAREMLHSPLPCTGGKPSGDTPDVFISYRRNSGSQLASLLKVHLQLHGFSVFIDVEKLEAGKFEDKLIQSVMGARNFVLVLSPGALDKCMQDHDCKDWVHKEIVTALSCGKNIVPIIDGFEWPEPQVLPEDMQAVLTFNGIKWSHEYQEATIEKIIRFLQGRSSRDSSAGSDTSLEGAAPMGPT

CCC(=O)c1ccc2c(c1)N(CCCN(C)C)c1ccccc1S2
inactive: period change [1] -0.02 h | inhibition [2] -4% | fluorescence ratio (interference) [3] 0.9

N[C@@H](COP(=O)(O)O)C(=O)O
inactive: period change [1] 0.04 h | inhibition [2] -1% | fluorescence ratio (interference) [3] 1 | remaining NAD [4] 10 nM

COC(=O)[C@@H](N)Cc1ccc(O)c(O)c1
inactive: period change [1] 0.105 h | inhibition [2] -2% | fluorescence ratio (interference) [3] 1

Cc1nc2c([nH]1)c(=O)n(C)c(=O)n2Cc1ccco1
inactive: period change [1] 0.08 h | inhibition [2] -1% | fluorescence ratio (interference) [3] 1

CSc1ccc(C(=O)c2[nH]c(=O)[nH]c2C)cc1
inactive: period change [1] 0.015 h | inhibition [2] 0% | fluorescence ratio (interference) [3] 1.1

— PubChem BioAssay
